Assay outcomes: PubChem BioAssay, Broad Institute
IDE exosite inh – exo-site inhibitors of human IDE, primary screen, biochemical, fluorescence anisotropy, probe displacement. Insulin-degrading enzyme (Homo sapiens), P14735. purified IDE, FL-6b probe fluorescence polarization; hits give low values. z-score at 20 µM. actives 6.3% (n = 17,000). AID 1259349, 2017;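 active = z-score of -3 or lower, meaning strong loss of probe binding signal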;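 also: His-tagged human IDE residues 42-1019 made in E. coli with 30 nM FL-6b probe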
Target sequence (P14735 42-1019 limits assumed): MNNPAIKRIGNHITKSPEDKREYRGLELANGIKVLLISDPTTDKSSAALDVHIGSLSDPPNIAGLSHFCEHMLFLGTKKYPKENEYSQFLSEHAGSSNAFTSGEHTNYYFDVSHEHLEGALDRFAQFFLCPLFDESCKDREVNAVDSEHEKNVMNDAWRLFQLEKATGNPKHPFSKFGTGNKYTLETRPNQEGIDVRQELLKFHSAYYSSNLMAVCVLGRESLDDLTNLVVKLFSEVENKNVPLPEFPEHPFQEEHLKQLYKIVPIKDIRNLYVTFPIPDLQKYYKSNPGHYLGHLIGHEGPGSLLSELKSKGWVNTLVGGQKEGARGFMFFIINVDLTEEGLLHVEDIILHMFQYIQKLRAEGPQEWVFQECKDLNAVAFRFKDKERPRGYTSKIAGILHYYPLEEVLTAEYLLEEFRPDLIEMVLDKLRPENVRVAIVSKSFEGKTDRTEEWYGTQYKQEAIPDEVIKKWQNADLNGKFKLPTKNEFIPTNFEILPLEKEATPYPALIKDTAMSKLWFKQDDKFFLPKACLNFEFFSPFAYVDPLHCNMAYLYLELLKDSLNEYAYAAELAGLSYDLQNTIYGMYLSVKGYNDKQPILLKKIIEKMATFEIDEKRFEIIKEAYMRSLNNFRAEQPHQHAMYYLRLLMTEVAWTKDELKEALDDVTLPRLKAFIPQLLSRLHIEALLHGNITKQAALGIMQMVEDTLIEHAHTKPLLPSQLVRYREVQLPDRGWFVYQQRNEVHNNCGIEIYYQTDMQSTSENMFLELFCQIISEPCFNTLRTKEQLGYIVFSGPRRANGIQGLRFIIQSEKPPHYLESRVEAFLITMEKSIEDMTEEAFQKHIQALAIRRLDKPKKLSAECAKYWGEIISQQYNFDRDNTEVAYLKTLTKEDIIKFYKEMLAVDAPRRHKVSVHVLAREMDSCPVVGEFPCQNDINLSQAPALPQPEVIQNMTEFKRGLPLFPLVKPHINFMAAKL
Numbers stand for hits; - = inactive; ! = not confirmed by another sample. The entries come from a sample that favours hits as a whole.

SMILES	IDE exosite inh
O=C(c1cnccn1)N1CC(=O)N2[C@H](C1)[C@H](c1ccc(-c3ccc(F)cc3)cc1)[C@@H]2CO	-
COc1cc(CN2[C@@H]3CNC[C@H]2C3c2ccc(-c3ccc(C#N)cc3)cc2)cc(OC)c1 (stereo partly specified)	-
O=C(CN1CCOCC1)N1CCCCN2[C@H](CO)[C@H](c3ccc(C#Cc4ccccc4)cc3)[C@H]2C1	-8.7
COc1cccc(-c2ccc([C@H]3[C@H]4CN(C(=O)NC(C)C)CCCCN4[C@H]3CO)cc2)c1	-10
O=C(C[C@H]1CC[C@@H](NC(=O)c2ccc3c(c2)OCO3)[C@H](CO)O1)NCc1ccc(Oc2ccccc2)cc1	-
CO[C@H](CN(C)C(=O)c1ccccc1F)[C@@H](C)CN([C@@H](C)CO)S(=O)(=O)c1ccc(F)cc1	-
N#C[C@H]1[C@H](c2ccc(C#CCC3CCCC3)cc2)[C@H](CO)N1C(=O)CN1CCOCC1	-
COc1ccc(-c2ccc([C@H]3[C@H](C#N)N(C(=O)C4CCCC4)[C@H]3CO)cc2)cc1	-
COc1ccc(-c2ccccc2[C@H]2[C@@H](C#N)N(C(=O)NC3CCCCC3)[C@H]2CO)cc1	-
O=S(=O)(Cc1ccccc1)N1CCCCN2[C@H](CO)[C@@H](c3ccc(-c4ccccc4)cc3)[C@@H]2C1	-
N#C[C@H]1[C@@H](c2ccc(C3=CCCC3)cc2)[C@H](CO)N1C(=O)c1ccccn1	-
COc1ccc(C#Cc2ccc([C@H]3[C@H]4CN(C(=O)Nc5ccccc5)CCCCN4[C@H]3CO)cc2)cc1	-
O=C(NC[C@@H]1[C@H](c2ccccc2)[C@H](CO)N1CC1CCCC1)c1ccccc1	-
Cc1noc(C)c1S(=O)(=O)Nc1ccc2c(c1)CC(=O)N([C@@H](C)CO)C[C@H](C)[C@@H](CN(C)Cc1ccc(Oc3ccccc3)cc1)O2	-4.3
COc1ccc2c3c(n(C)c2c1)[C@@H](CO)N(C)CC31CN(S(=O)(=O)c2cccc(C)c2)C1	-
COc1ccc2c3c(n(C)c2c1)[C@@H](CO)N(C)CC31CN(C(=O)C2CCC2)C1	-
O=C(c1cccnc1)N1CC(=O)N2[C@H](C1)[C@@H](c1ccc(-c3ccc(F)cc3)cc1)[C@@H]2CO	-
CC(C)NC[C@H]1[C@@H](c2ccc(C3=CCCCC3)cc2)[C@@H](CO)N1C(=O)NC(C)C	-
COc1cccc(CN2[C@@H]3CNC[C@H]2C3c2ccc(-c3ccc(C#N)cc3)cc2)c1 (stereo partly specified)	-
O=S(=O)(c1cccs1)N1CCCCN2[C@@H](CO)[C@@H](c3ccc(C4=CCCC4)cc3)[C@@H]2C1	-
CC(C)CC#Cc1ccc([C@@H]2[C@H](CO)N3C(=O)CN(C(=O)Nc4ccc(F)cc4)C[C@@H]23)cc1	-
C[C@H](CO)N1C[C@H](C)[C@@H](CN(C)S(=O)(=O)c2ccccc2F)Oc2ncc(/C=C/c3ccccc3)cc2C1=O	-
Cc1cccc(S(=O)(=O)N2CCCCN3[C@H](CO)[C@H](c4ccc(-c5ccncc5)cc4)[C@H]3C2)c1	-
COc1ccccc1S(=O)(=O)N[C@H]1C=C[C@H](CC(=O)N2CCOCC2)O[C@H]1CO	-
COc1cccc(-c2ccc([C@H]3[C@H](C#N)N(C(=O)Cc4ccccc4)[C@H]3CO)cc2)c1	-3
SMILES	IDE exosite inh
O=C(NC[C@@H]1[C@H](c2ccccc2)[C@@H](CO)N1CC1CCCC1)c1cccnc1	-
COc1ccc2c3c([nH]c2c1)[C@@H](CO)N(Cc1ccc(Cl)cc1)CC31CN(S(C)(=O)=O)C1	-
N#C[C@@H]1[C@@H](c2ccccc2)[C@H](CO)N1C(=O)c1ccc2c(c1)OCO2	-
C/C=C/c1ccc([C@H]2[C@H](CO)N3C(=O)CN(C(=O)c4cnccn4)C[C@@H]23)cc1	-
O=C(Cc1ccccc1)NC[C@H]1N[C@H](CO)[C@@H]1c1ccc(-c2ccccc2)cc1	-
CCC(=O)N1CC(=O)N2[C@@H](CO)[C@H](c3ccc(C#Cc4cccnc4)cc3)[C@@H]2C1	-
C/C=C/c1ccc([C@@H]2[C@@H](CN(C)C(=O)CC3CC3)N(C(=O)C3CC3)[C@H]2CO)cc1	-
N#C[C@@H]1[C@H](c2ccccc2-c2cccc(F)c2)[C@H](CO)N1C(=O)Cc1cccnc1	-
COCC(=O)N1CC2(CN(S(C)(=O)=O)C2)c2c(n(C)c3cc(OC)ccc23)[C@H]1CO	-
Cc1ccc(S(=O)(=O)N2C[C@H](O)COC[C@@H]3O[C@H](CC(=O)NCc4ccc5c(c4)OCO5)CC[C@H]32)cc1	-
COc1ccc(S(=O)(=O)Nc2ccc3c(c2)CC(=O)N([C@H](C)CO)C[C@@H](C)[C@H](CN(C)C(=O)Nc2c(C)noc2C)O3)cc1	-
COc1ccccc1-c1ccc([C@@H]2[C@@H](CO)N3CCCCN(Cc4ccncc4)C[C@@H]23)cc1	-6.78
O=S(=O)(c1ccccc1F)N1CCCCN2[C@H](CO)[C@H](c3ccc(-c4ccccc4)cc3)[C@H]2C1	-
O=C(Nc1ccccc1)N1CCCCN2[C@@H](CO)[C@H](c3ccc(C#Cc4cccnc4)cc3)[C@@H]2C1	-5.33
CCC(=O)N1CCCCN2[C@@H](CO)[C@@H](c3ccc(-c4cccnc4)cc3)[C@@H]2C1	-
Cc1noc(C)c1S(=O)(=O)N(C)C[C@H]1OCCCC[C@@H](C)Oc2ccc(NC(=O)CCC(F)(F)F)cc2C(=O)N([C@@H](C)CO)C[C@@H]1C	-
COc1ccc([C@H]2C/C=C\C[C@@H](c3ccc4c(c3)OCO4)NC(=O)[C@@H](c3ccccc3)CC(=O)N2)c(OC)c1	-
N#C[C@@H]1[C@@H](c2ccccc2)[C@H](CO)N1C(=O)C1CCCC1	-
COc1ccccc1-c1ccccc1[C@H]1[C@@H](C#N)N(C(=O)C2CCC2)[C@@H]1CO	-
COc1ccccc1S(=O)(=O)N1[C@@H]2CNC[C@H]1C2c1ccc(/C=C/c2ccccc2)cc1 (stereo partly specified)	-5.24!
O=C(c1ccncc1)N1CC(=O)N2[C@H](CO)[C@@H](c3ccc(/C=C/c4ccccc4)cc3)[C@@H]2C1	-
COc1cccc(S(=O)(=O)N2CCCCN3[C@@H](CO)[C@@H](c4ccc(-c5cncnc5)cc4)[C@@H]3C2)c1	-
Cc1cccc(-c2ccc([C@H]3[C@H](CO)N4CCCCN(S(=O)(=O)c5cccc(C)c5)C[C@@H]34)cc2)c1	-
COc1ccccc1NC(=O)N1CC(=O)N2[C@@H](CO)[C@H](c3ccc(C#CCC(C)C)cc3)[C@@H]2C1	-
O=C(CN1CCOCC1)N1CC2(C1)[C@H](c1ccccc1)[C@H](CO)N2Cc1cccc(F)c1	-
SMILES	IDE exosite inh
C[C@@H]1CN([C@H](C)CO)C(=O)c2cc(N(C)C)ccc2O[C@H]1CN(C)Cc1ccc(Oc2ccccc2)cc1	-
O=C(CN1CCOCC1)N1CCCCN2[C@@H](CO)[C@@H](c3ccc(Br)cc3)[C@@H]2C1	-
O=C(Nc1ccccc1F)N1CCCCN2[C@H](CO)[C@H](c3ccc(C#Cc4cccnc4)cc3)[C@H]2C1	-6.86
COc1ccccc1-c1ccccc1[C@H]1[C@@H](CO)N(C(=O)CN(C)C)[C@H]1C#N	-
N#C[C@H]1[C@H](c2ccccc2-c2ccccc2F)[C@H](CO)N1C(=O)c1ccccn1	-
O=C([C@H]1[C@H](CO)[C@H]2Cn3c(cccc3=O)[C@@H]1N2S(=O)(=O)c1ccccc1F)N1CCCCC1	-
